High-throughput results deposited in PubChem by National Center for Advancing Translational Sciences (NCATS).
Hits are enriched below; roughly 3.1% of the tested compounds scored in any of these assays.
Nrf2 block = Nrf2 qHTS screen for inhibitors; AID 504444, 2011; Potency, µM (top dose mostly 46 µM), inactives show at the top dose activity change, negative = inhibition, hits mostly inhibitors; 360,000 tested, 2.1% active; A549 ARE-Fluc reporter, luciferase luminescence, 18-24 h; also: % is scaled to controls: 0 for no effect and ±100 for the full control effect; nearly all actives have a fitted effect of over 60% in size
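Concentration-response testing used A549 ARE_Fluc cells at 5000 cells/well. Following an 18-24 h compound incubation, viability was read by fluorescence (Ex 405/Em 525) and luciferase output by luminescence.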
TrxR1 inh = qHTS Assay for Inhibitors of Mammalian Selenoprotein Thioredoxin Reductase 1 (TrxR1): qHTS; Potency, µM (titrated, usually from 114 µM), for inactives: at the highest dose activity change, negative = inhibition, actives largely listed as inhibitors; 390,000 tested, 1% active; AID 588453, 2011; Thioredoxin reductase 1, cytoplasmic (Rattus norvegicus), O89049; recombinant rTrxR1, NADPH fluorescence consumption, selenite substrate; also: % is scaled to controls: 0 for no effect and ±100 for the full control effect; nearly all actives have a fitted effect of over 65% in size
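Rat TrxR1 (90 nM in the dispensed reagent) was pre-reduced with 400 uM NADPH for 5 min at room temperature, then incubated with compound for 15 min. After 400 uM selenite was added, NADPH fluorescence (Ex 340/Em 450 nm) was followed for 8 min.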
A549 viability = Nrf2 qHTS screen for inhibitors: counterscreen for cytotoxicity; Potency, µM (top dose mostly 46 µM), without a hit: at the highest dose activity change, negative = cytotoxicity, actives largely listed as inhibitors; A549 ARE-Fluc cells, CellTiter-Fluor viability, 18-24 h; 390,000 tested, 0.16% active; AID 504648, 2011; also: % is scaled to controls: 0 for no effect and ±100 for the full control effect
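Cytotoxicity counterscreen: CellTiter-Fluor fluorescence was measured in A549 ARE_Fluc cells after 18-24 h of compound exposure in a concentration series. The subsequent BugLite luminescent read reports ARE-luciferase activity.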
IDH1 R132H inh = qHTS for Inhibitors of mutant isocitrate dehydrogenase 1 (IDH1): qHTS | IDH1-R132H enzyme, NADPH consumption, diaphorase/resazurin fluorescence | Isocitrate dehydrogenase [NADP] cytoplasmic (Homo sapiens), O75874 | AID 602179, 2012 | 390,000 tested, 0.093% active | Potency, µM (top dose mostly 76.6 µM), inactives show at the highest dose activity change, negative = inhibition, usual class: inhibitors; also: % is scaled to controls: 0 for no effect and ±100 for the full control effect; nearly all actives have a fitted effect of over 65% in size
Target sequence (O75874 whole entry R132H, stated change not applied): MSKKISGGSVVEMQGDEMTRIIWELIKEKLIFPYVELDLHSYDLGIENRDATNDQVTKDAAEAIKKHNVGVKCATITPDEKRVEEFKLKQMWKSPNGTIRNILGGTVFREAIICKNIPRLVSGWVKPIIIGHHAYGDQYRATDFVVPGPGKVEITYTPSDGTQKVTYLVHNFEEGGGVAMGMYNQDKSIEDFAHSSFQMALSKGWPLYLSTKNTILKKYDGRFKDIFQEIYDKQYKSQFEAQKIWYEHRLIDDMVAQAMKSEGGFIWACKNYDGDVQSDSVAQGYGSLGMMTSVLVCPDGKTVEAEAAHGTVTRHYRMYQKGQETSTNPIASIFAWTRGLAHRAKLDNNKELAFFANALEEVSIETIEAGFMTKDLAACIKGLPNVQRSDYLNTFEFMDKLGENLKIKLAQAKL
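IDH1-R132H (0.5 ug/mL) preincubated 30 min with compound, then NADPH (0.016 mM) and alpha-KG (2 mM) added; 80 min at RT, pH 7.5. Remaining NADPH coupled via diaphorase/resazurin to fluorescence (540/590 nm); concentration-response curves normalized to no-enzyme control.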
Mito fusion yeast = qHTS Assay for Small Molecule Inhibitors of Mitochondrial Division or Activators of Mitochondrial Fusion. S. cerevisiae fusion-defective mutant growth rescue, CellTiterGlo 48 h. 320,000 tested, 0.23% active. AID 485298, 2010. Potency, µM (titrated, usually from 46.1 µM), without a hit: at the highest dose growth rescue (activation), most hits filed as activators; also: % of control where 0% means no effect; nearly all actives have a fitted effect of over 45% in size
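Temperature-sensitive fusion-defective S. cerevisiae (e.g. fzo1-1, mgm1-5) were grown with compound in YPEG medium (3% ethanol, 3% glycerol) for 48 hours at 37C. Growth rescue was measured as viability by CellTiterGlo luminescence after 10 minutes at ambient.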
TrxR1 substrate = qHTS Assay for Substrates of Mammalian Selenoprotein Thioredoxin Reductase 1 (TrxR1): qHTS; Thioredoxin reductase 1, cytoplasmic (Rattus norvegicus), O89049; purified TrxR1 substrate turnover, NADPH consumption readout; Potency, µM (top dose mostly 114 µM), inactives show at the highest dose activity change, negative = substrate turnover; 390,000 tested, 0.01% active; AID 588456, 2011; also: % is scaled to controls: 0 for no effect and ±100 for the full control effect; nearly all actives have a fitted effect of over 50% in size
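Rat TrxR1, dispensed at 90 nM, was prereduced with 400 uM NADPH (final) for 5 min at ~22 deg C, then incubated with compound 15 min before 400 uM selenite. A first-read NADPH fluorescence drop versus no-compound background flagged substrates.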
Starred values were filed as active, the others as inactive; ? = inconclusive; . = not tested or not shown; ! = not active in a repeat; [ ] = dose if it differs, or a comment. Calls follow the shape of the dose curve; as a rule, active = well fitted curve in the direction sought with a large enough effect; inconclusive = small, poorly fitted or top-dose-only effect, or another doubt; inactive = no such curve, though single readings can be large; an effect the other way counts as inactive or inconclusive. Potency is read from the fitted curve at half-maximal effect.

SMILES	Nrf2 block	TrxR1 inh	A549 viability	IDH1 R132H inh	Mito fusion yeast	TrxR1 substrate
c1ccc2c(c1)-c1cccc3cccc-2c13	-3%	37%	1%	11%	12%	40%[57.1 µM]
COc1ccc(OC)c(NC(=O)Cn2cc(C(=O)c3ccccc3F)c3ccccc32)c1	14%	33%	-7%	3%	.	3%
COc1ccc(NC(=O)CSc2oc(-c3cccs3)nc2S(=O)(=O)c2ccccc2)c(OC)c1	-12%[9.27 µM]	?	0%	0%	.	-5%
CC(C)c1ccc(NC(=O)CN2C(=O)CN=C(c3ccccc3)c3ccccc32)cc1	6%	25%	-2%	-2%	.	5%
C[C@H]1CCCC(=O)CCC/C=C/c2cc(O)cc(O)c2C(=O)O1	3%	-6%	-5%	1%	?	-2%
Cc1ccc(N2C(=O)NC(=O)/C(=C/c3cnc(-c4ccccc4)nc3)C2=O)cc1C	?	6.3µM*	0%	4%	2%	2%
CCC(=NCCc1c[nH]c2ccccc12)c1c(O)n(-c2ccc(C)cc2)c(=O)[nH]c1=O	?	1%	?	3%	3%	-6%
Cc1ccc(S(=O)(=O)N(C)C[C@H]2Oc3c(NC(=O)Nc4cccc5ccccc45)cccc3C(=O)N([C@@H](C)CO)C[C@@H]2C)cc1	?	20%	-13%	6%	.	7%
O=S(=O)(c1ccc(F)c(F)c1F)N1CCN(c2ncnc3sccc23)CC1	13µM*	-21%[11.4 µM]	0%	3%	.	3%[11.4 µM]
CCCCCCC(=O)N/N=C/c1c(O)n(C(C)CC)c(=S)[nH]c1=O (configuration not stated)	15µM*	5%	-6%	-15%	1%	-3%
O=c1c2ccccc2nc(/C=C/c2ccccc2O)n1-c1ccc(Br)cc1	13%	5%	2%	0%	.	-3%
CC(C)(C)c1cc([N+](=O)[O-])cc(C(C)(C)C)c1O	18µM*	-14%	?	1%	-3%	-17%
COc1ccc(N2C(=O)CS(=O)C(c3ccccc3)C2=O)cc1 (configuration not stated)	4%	50µM*	1%	8%	3%	3%
CN1C(=O)C(=Cc2ccccc2OS(=O)(=O)c2ccccc2)C(=O)N(C)C1=O	13%	28µM*	0%	18%	-3%	-2%
CCCc1[nH][nH]c(=O)c1C(c1ccc(Cl)cc1)C(C#N)C#N (configuration not stated)	-16%	3.2µM*	-1%	-8%	3%	6%
COc1ccc(CCNC(=O)c2ccc3c(c2)N=C(C)c2cc(C)ccc2S3)cc1OC	15µM*	13%	-11%	-7%	.	-1%
CC(C)(C)NC(=O)C1CC2CCCCC2CN1 (configuration not stated)	2%	19%	1%	5%	3.5µM*	4%
Cc1cc(/C=C/c2ccnc3ccccc23)ccc1N(CCCl)CCCl	.	-33%	.	.	.	1%
CCOC(=O)CC1c2ccccc2-n2nncc2CN1Cc1ccc(OC)cc1 (configuration not stated)	23µM*	5%	-11%	-6%[38.3 µM]	.	0%
Cc1ccccc1-n1nc(C)c2c1NC(=O)CSC2c1ccccc1C(F)(F)F (configuration not stated)	15%	7%	7%	.	.	0%
CC(Oc1ccc(Br)cc1)C(=O)N(Cc1nc(-c2ccccc2)no1)C(C)C (configuration not stated)	?	13%	-21%	-1%	.	-10%
O=C(O)/C=C/c1cccc(B(O)O)c1	?	-7%	14%	.	.	4%
CCN1C(=O)C(=C/C=C/c2ccco2)C(=O)N(CC)C1=S	-4%	4.5µM*	-14%	-28%	-3%	-1%
C=CCN1CCc2cccc3c2[C@H]1Cc1ccc(O)c(O)c1-3	?	20µM*	-2%	-7%	4.1µM*!	18%[57.1 µM]
CN1C(=O)C(=Cc2ccc(N3CCCCCC3)cc2)C(=O)N(C)C1=O	-2%	-43%	6%	1%	6%	-17%[57.1 µM]
SMILES	Nrf2 block	TrxR1 inh	A549 viability	IDH1 R132H inh	Mito fusion yeast	TrxR1 substrate
Cn1c(O)c(C(c2ccncc2)c2c(O)n(C)c(=S)n(C)c2=O)c(=O)n(C)c1=S	-19%	7.9µM*	4%	-5%	3%	-9%
Cc1cccc(CN2CCCC(C(=O)c3cccc(OC(C)C)c3)C2)n1 (configuration not stated)	-19%	6%	-3%	8%	-5%	2%
CC(C)c1ccc(N2C(=O)NC(=O)/C(=C\c3cnc(-c4ccccc4)nc3)C2=O)cc1	?	10µM*	-3%	-4%	3%	8%[57.1 µM]
CC(=O)c1ccc(NC(=O)CSc2nc(=O)cc(N)n2-c2ccccc2)cc1	?	9%	2%	6%	3%	-3%
Cc1cc(C)cc(OCCOc2cccc(C=C3C(=O)NC(=O)NC3=O)c2)c1	-3%	11µM*	-18%	-1%	4%	1%
Cc1nn2c(=O)cc(N3CCNCC3)nc2s1	0%	.	11%	.	.	.
N#CC(C#N)=Cc1cccnc1	4%	14µM*	-5%	4%	4%	15%[57.1 µM]
Cc1ccccc1-c1nc(CS(=O)CC(=O)N2CCN(c3cc(Cl)ccc3C)CC2)c(C)o1 (configuration not stated)	?	14%	-18%	-11%	.	1%
CN1C(=O)C(=Cc2cccnc2)C(=O)N(C)C1=O	1%	22µM*	-6%	3%	-2%	7%
COc1ccc(CN(C)S(=O)(=O)c2nnc(NC(=O)c3ccccc3Br)s2)cc1	-20%	7%	-3%	23%	16%	4%
Cc1ccc2c(c1)C(c1ccccc1)=NCC(=O)N2C	9.2µM*	17%	-3%	2%	.	6%
